Assay outcomes deposited in PubChem BioAssay by University of Kansas High Throughput Screening Laboratory.
Only a selection was taken, and hits are over-represented in it overall.
Pf apPOL inh: Pf-apPOL DNA polymerase inhibition; AID 1794808; Recombinant Pf-apPOL, molecular beacon fluorescence, 1.5 h; 210,000 compounds, 0.25% hits; inhibition, % at 10 µM
mHTT-CaM PPI inh: disrupts binding of mutant huntingtin to calmodulin. AlphaScreen His-mHTT/GST-CaM binding, luminescence. P42858. 190,000 compounds, 3.6% hits. inhibition, % at 15 µM
Numbers stand for hits. Cut-off read from the data, not from the text of the source: active = inhibition above about 50%; inactive = the rest.

COc1c(Cl)cc(/C=C2\C(=O)NN(c3ccccc3)C2=O)cc1Cl was read as Pf apPOL inh inactive and mHTT-CaM PPI inh 96.0.
For CC(=O)NC(c1ccc2c(c1)OCO2)c1cc(Cl)c2cccnc2c1O (configuration not stated) the results were Pf apPOL inh inactive and mHTT-CaM PPI inh 100.0.
For Cc1ccc(C(=O)N2CCc3c(c(-c4nc(-c5ccccc5)no4)nn3C)C2)s1 the results were Pf apPOL inh inactive and mHTT-CaM PPI inh inactive.
Cc1ccc(S(=O)(=O)N=C2C=C(Nc3cccc(C(=O)O)c3)C(=O)c3ccccc32)c(C)c1 was read as Pf apPOL inh inactive and mHTT-CaM PPI inh 86.0.
`Brc1ccc(-c2ccc(CNCc3ccco3)o2)cc1` gave Pf apPOL inh inactive and mHTT-CaM PPI inh 92.
CCOc1cc(C2C(C#N)=C(N)Oc3n[nH]c(-c4ccccc4)c32)ccc1O (configuration not stated) was read as Pf apPOL inh inactive and mHTT-CaM PPI inh inactive.
CCOc1ccc(NC(=O)CN(c2cc(C)ccc2C)S(C)(=O)=O)cc1 was read as Pf apPOL inh inactive and mHTT-CaM PPI inh inactive.
`O=C(NCCCc1ccccc1)c1ccc2c(c1)NC(=O)C1CCCCN21` (configuration not stated) gave Pf apPOL inh inactive and mHTT-CaM PPI inh inactive.
For Fc1ccc(Nc2nc(-c3ccc(Cl)cc3)cs2)cc1 the results were Pf apPOL inh inactive and mHTT-CaM PPI inh 71.
`CC(=O)N1CCc2cc(Br)cc(S(=O)(=O)Nc3ccc(C)cc3Cl)c21` gave Pf apPOL inh inactive and mHTT-CaM PPI inh inactive.
Screening Cn1c(=O)[nH]c(=O)c2c1nc(SCC(O)CO)n2Cc1ccccc1 (configuration not stated) returned Pf apPOL inh inactive and mHTT-CaM PPI inh inactive.
COc1ccc(C2CC(=O)Oc3c(C(CCN4CCOCC4)c4ccc5c(c4)OCO5)c(OC)cc(OC)c32)cc1 (configuration not stated) was read as Pf apPOL inh inactive and mHTT-CaM PPI inh 78.9.
`O=C(c1cccc(F)c1)N1CCCC2(CC(c3ccccc3)=CO2)C1` (configuration not stated) gave Pf apPOL inh inactive and mHTT-CaM PPI inh 100.
`Oc1ccc(COCc2ccccc2)c2cccnc12` gave Pf apPOL inh inactive and mHTT-CaM PPI inh 99.0.
Cc1nc(NCc2ccc(F)cc2)nc(N2CCOCC2)c1[N+](=O)[O-] was read as Pf apPOL inh inactive and mHTT-CaM PPI inh inactive.
`CN(C)c1ccc(-c2nc3cc(N=Cc4cccc([N+](=O)[O-])c4)ccc3o2)cc1` gave Pf apPOL inh inactive and mHTT-CaM PPI inh inactive.
For O=[N+]([O-])c1ccc(S(=O)(=O)n2cccn2)cc1 the results were Pf apPOL inh inactive and mHTT-CaM PPI inh inactive.
Screening COc1ccc(S(=O)(=O)Nc2cccc([N+](=O)[O-])c2)cc1Br returned Pf apPOL inh inactive and mHTT-CaM PPI inh inactive.
Cc1ccc(NC(=O)C2CCC(N3C(=O)c4ccccc4C3=O)CC2)cc1Cl (configuration not stated) was read as Pf apPOL inh inactive and mHTT-CaM PPI inh inactive.
`COc1cc(C(CC(=O)N2CCCC2)c2c(OC)cc(OC)c3ccc(=O)oc23)cc(OC)c1OC` (configuration not stated) gave Pf apPOL inh inactive and mHTT-CaM PPI inh inactive.
Screening CC1CCCC(NC(=O)C(Cc2ccccc2)NS(=O)(=O)c2ccc(Cl)cc2)C1C (configuration not stated) returned Pf apPOL inh inactive and mHTT-CaM PPI inh inactive.
`CCCCN1C(=O)C(C)(C(=O)Nc2ccc(F)cc2Cl)Oc2cccnc21` (configuration not stated) gave Pf apPOL inh inactive and mHTT-CaM PPI inh inactive.
`NC(=O)C1CCN(C(=O)Cc2cc(-c3ccco3)on2)CC1` gave Pf apPOL inh 73 and mHTT-CaM PPI inh inactive.
`O=C1[C@H]2CCC=C[C@H]2[C@H](c2ccccc2Br)N1Cc1ccccc1` gave Pf apPOL inh inactive and mHTT-CaM PPI inh inactive.
For Cc1nn2c(NCc3ccccn3)c3c(nc2c1-c1ccccc1)CCCC3 the results were Pf apPOL inh inactive and mHTT-CaM PPI inh 63.
Screening COc1ccc(CNc2ccccc2)cc1C returned Pf apPOL inh inactive and mHTT-CaM PPI inh inactive.
COc1ccc(CNC(=O)C(C)C2CCN(S(=O)(=O)c3cccs3)CC2)cc1 (configuration not stated) was read as Pf apPOL inh inactive and mHTT-CaM PPI inh inactive.
`O=C1NC(=O)N(c2cccc(C(F)(F)F)c2)C(=O)/C1=C/c1ccc(O)cc1` gave Pf apPOL inh inactive and mHTT-CaM PPI inh 52.0.
`Cc1ccccc1NS(=O)(=O)c1cccs1` gave Pf apPOL inh inactive and mHTT-CaM PPI inh inactive.
Screening COc1ccccc1OCC(=O)NCCC(O)C(C)(C)C (configuration not stated) returned Pf apPOL inh inactive and mHTT-CaM PPI inh inactive.
Screening O=C(c1ccccc1OCC1CCN(C(=O)C2CCC2)CC1)N1CCOCC1 returned Pf apPOL inh inactive and mHTT-CaM PPI inh inactive.
Screening S=c1[nH]nc(C2CCCCC2)n1/N=C\C=C\c1ccco1 returned mHTT-CaM PPI inh inactive.
`O=C1CSC(c2ccc3c(c2)OCO3)N1c1ccc(Cl)cc1` (configuration not stated) gave Pf apPOL inh inactive and mHTT-CaM PPI inh inactive.
`O=C(NCCC12CC3CC(CC(C3)C1)C2)c1cc([N+](=O)[O-])ccc1Cl` gave Pf apPOL inh inactive and mHTT-CaM PPI inh inactive.
COc1cc(OC)c2c(c1C(CCN1CCCC(C)C1)c1ccc(N(C)C)cc1)OC(=O)CC2c1ccc(N(C)C)cc1 (configuration not stated) was read as Pf apPOL inh inactive and mHTT-CaM PPI inh 100.
For O=C(O/N=C1\C=CC(=O)C2C3C=CC(C3)C12)c1ccccc1 (configuration not stated) the results were Pf apPOL inh inactive and mHTT-CaM PPI inh inactive.
Cc1nc2cc(N=Cc3ccc(Br)cc3)ccc2n1C was read as Pf apPOL inh 53 and mHTT-CaM PPI inh inactive.
`O=C(NC1CC1c1ccccc1)c1cccs1` (configuration not stated) gave Pf apPOL inh inactive and mHTT-CaM PPI inh inactive.
For CCc1ccc(CNC(=O)c2cc3c(s2)CCN(C(C)=O)C3)cc1 the results were Pf apPOL inh inactive and mHTT-CaM PPI inh inactive.
`CC1=NN(c2ccccc2)C(=O)/C1=C/c1ccc(-c2ccc([N+](=O)[O-])cc2)o1` gave Pf apPOL inh inactive and mHTT-CaM PPI inh inactive.
`CN1CCN(C(=O)CN(c2ccccc2F)S(C)(=O)=O)CC1` gave Pf apPOL inh inactive and mHTT-CaM PPI inh inactive.
Screening O=C1S/C(=C\c2ccccc2)C(=O)N1C(=O)c1ccc(F)cc1 returned Pf apPOL inh inactive and mHTT-CaM PPI inh inactive.
For CC(CCc1ccc(O)cc1)Nc1ccc2[nH]ncc2c1 (configuration not stated) the results were Pf apPOL inh inactive and mHTT-CaM PPI inh inactive.
c1ccc(Oc2nc(N3CCCCC3)nc3c2CN(Cc2cccnc2)CC3)cc1 was read as Pf apPOL inh inactive and mHTT-CaM PPI inh 53.
Screening CCOC(=O)c1cccc(NC(=O)N2CCC3(CC2)Nc2cc(F)ccc2-n2cccc23)c1 returned Pf apPOL inh inactive and mHTT-CaM PPI inh 67.9.
Screening CCOc1cc(/C=C2/SC(=Nc3ccccc3Cl)NC2=O)ccc1O returned Pf apPOL inh inactive and mHTT-CaM PPI inh 53.
For CC(C)c1ccc(N2CC(C(=O)NCc3ccccn3)CC2=O)cc1 (configuration not stated) the results were Pf apPOL inh inactive and mHTT-CaM PPI inh inactive.
